Assay outcomes (PubChem)
Rows were chosen to be rich in hits. Some 4.3% of all compounds tested hit in one or more screens of this group.
Wnt act – activates Wnt/beta-catenin signaling in a reporter cell assay. AID 743398. activator, plate reader. hit rate 1.2% among 300,000. activation, % at 9.35 µM; in the data active means activation above about 30%, passing the limit was not always enough; inconclusive means no clear call, values can overlap the other calls;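 further: 0% = neutral control wells and 100% = positive control wells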
SMARCA2 activ – SMARCA2 function activation, primary screen. MG213 cells, MMTV-luciferase reporter, dexamethasone, overnight. activation, % at 9.1 µM. hit rate 1% among 370,000. AID 652017; in the data active means activation above about 7.8%;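 further: 0% = vehicle wells and 100% = reference activator wells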
HSF1 inh – HSF1 inhibition. NIH3T3-HGL HSE-luciferase, MG132-induced, luminescence 8 h; hits give low values. activity change, negative = inhibition, % at 7.5 µM (by protocol). hit rate 0.77% among 300,000;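 active means more than half of replicate wells show activity change below -50%, luminescence cut by over half; inconclusive means some wells, but at most half, below -50%; inactive means no replicate well below -50%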;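 further: luciferase reports HSF-1 transcriptional activity via heat shock element; 0% = median of DMSO wells and -100% = zero luminescence signal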
HSF1 activator – increases HSF-1 driven luciferase reporter signal; NIH3T3-HGL HSF-1 luciferase reporter, MG132, 8 h; 100% = twice DMSO control signal; activation, % at 9 µM; hit rate 1.7% among 300,000; AID 504408;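 active means mean replicate activation of at least 50% with a set share of replicates each reaching 50%; inconclusive means only one of those two conditions met; inactive means mean below 50% and too few replicates reaching it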;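 further: 0% = median of the neutral control wells and 100% = twice that signal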
esBAF inh – SWI/SNF esBAF complex inhibition. mouse ES cells, Bmi1-luciferase knock-in reporter, 24 h; 100% = twice the neutral-well signal. reporter increase, % at 12.5 µM. hit rate 2% among 350,000; in the data active means activation above about 40%; inconclusive means no clear call, values can overlap the other calls;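 further: 0% = median of the plate's neutral control wells and 100% = double that signal; a rise in the Bmi1 reporter signal indicates esBAF inhibition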
MITF TRPM1 HTS – increases MITF-driven TRPM1 promoter luciferase signal | hit rate 0.75% among 300,000 | AID 588334 | activation, % at 12.5 µM | SK-MEL-5 TRPM1-promoter luciferase, 24 h; % of positive control, neutral wells = 0;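 active means mean activation of at least 80% with every replicate also reaching 80%; inconclusive means mean reaches 80% but some replicate falls short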;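 further: 0% = neutral control wells and 100% = parthenolide positive control wells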
* marks the source's active call; other numbers are inactive results.

Results for O=C(NC(=S)NC1CCCCC1)c1ccccc1 ?
Wnt act: 17; SMARCA2 activ: 4; HSF1 inh: 18; HSF1 activator: 8; esBAF inh: 45*; MITF TRPM1 HTS: 53

What do the screens show for `Cc1ccc(Cc2nc(-c3cccnc3)no2)cc1`?
Wnt act: 0; SMARCA2 activ: 4; HSF1 inh: 12; HSF1 activator: 14; esBAF inh: 8; MITF TRPM1 HTS: 16

Results for C/C(Cl)=C/CSc1nn2c(=O)c3ccccc3nc2s1 ?
SMARCA2 activ: 3; esBAF inh: 34; MITF TRPM1 HTS: inconclusive

What do the screens show for `O=C(C[C@H]1CC[C@H]2[C@@H](COC[C@@H](O)CN2S(=O)(=O)c2ccc(F)cc2)O1)N[C@H]1CCN(Cc2ccccc2)C1`?
esBAF inh: -5

How did CN(C)C(CNC(=O)c1coc2ccccc2c1=O)c1ccccc1 (stereo not given) do in these assays?
Wnt act: 20; SMARCA2 activ: -1; HSF1 inh: -9; HSF1 activator: 16; esBAF inh: -10; MITF TRPM1 HTS: -25

What do the screens show for `Cc1cc(F)ccc1NC(=O)Nc1ccc2c(c1)OCO2`?
Wnt act: 6; SMARCA2 activ: -2; HSF1 inh: -5; HSF1 activator: 4; esBAF inh: 16; MITF TRPM1 HTS: 15

What do the screens show for `Clc1ccccc1OCCn1cnc2ccccc21`?
SMARCA2 activ: 0; HSF1 inh: 25; HSF1 activator: 44; esBAF inh: 51*; MITF TRPM1 HTS: 60

How did O=C(N[C@H]1CC[C@H](CCNC(=O)c2ccccc2F)O[C@@H]1CO)c1ccc2c(c1)OCO2 do in these assays?
esBAF inh: 2

What do the screens show for `Cc1ccc(NC(=O)c2cccnc2)cc1C`?
Wnt act: 5; SMARCA2 activ: 2; HSF1 inh: 7; HSF1 activator: 16; esBAF inh: 49*

What do the screens show for `Cc1cc(C)n(CC(C)NC(=O)c2cc(COc3ccc(F)c(F)c3)on2)n1` (stereo not given)?
Wnt act: 12; SMARCA2 activ: 5; HSF1 inh: -44; HSF1 activator: -58; esBAF inh: 62*; MITF TRPM1 HTS: 67

What do the screens show for `COc1ccc(-n2nc3c(N4CCC(C(=O)N5CCC(C)CC5)CC4)nnc(C)c3c2C)cc1`?
Wnt act: -2; SMARCA2 activ: -1; HSF1 inh: 17; HSF1 activator: 55*; esBAF inh: 6; MITF TRPM1 HTS: 1

What do the screens show for `Cc1cc(C(=O)Nc2nc(-c3ccccn3)cs2)ccc1[N+](=O)[O-]`?
Wnt act: -2; SMARCA2 activ: 0; HSF1 inh: -31; HSF1 activator: -28; MITF TRPM1 HTS: -7

What do the screens show for `NC(=O)c1ccccc1OCC(=O)Nc1ccc2c(c1)CCC2`?
Wnt act: 27; SMARCA2 activ: 0; esBAF inh: 97*; MITF TRPM1 HTS: 93*

What do the screens show for `C[C@@H]1CN([C@@H](C)CO)C(=O)c2cc(NS(C)(=O)=O)ccc2O[C@@H](C)CCCCO[C@@H]1CN(C)Cc1ccc2c(c1)OCO2`?
esBAF inh: -1

Results for O=S1(=O)CCN(Cc2csc(-c3cccs3)n2)CC1 ?
Wnt act: -1; SMARCA2 activ: 3; HSF1 inh: 17; HSF1 activator: 22; MITF TRPM1 HTS: 32

Results for c1ccc(-n2ncc3c(NCc4ccco4)ncnc32)cc1 ?
Wnt act: inconclusive; SMARCA2 activ: -2; HSF1 inh: 11; HSF1 activator: 20; esBAF inh: 57*; MITF TRPM1 HTS: 35

How did CC(=O)Nc1ccc(NC(=O)c2nc(S(=O)(=O)Cc3cccc(C)c3)ncc2Cl)cc1 do in these assays?
Wnt act: -14; SMARCA2 activ: -8; HSF1 inh: inconclusive; HSF1 activator: -40; esBAF inh: -18; MITF TRPM1 HTS: -48

Results for O=C(C[C@H]1CC[C@@H](NC(=O)c2ccccn2)[C@H](CO)O1)NCc1cccc(F)c1 ?
esBAF inh: -3

What do the screens show for `COc1ccc(OCC(=O)Nc2cccc(-c3nc4ccccc4o3)c2)cc1`?
SMARCA2 activ: 0; HSF1 inh: -3; HSF1 activator: -5; esBAF inh: 51*

Results for COc1cccc(NC(=O)Cn2c(=O)oc3cc(S(=O)(=O)N4CCCC4)ccc32)c1 ?
Wnt act: 37*; SMARCA2 activ: -5; HSF1 inh: -56*; HSF1 activator: -68; MITF TRPM1 HTS: 1

How did O=c1cc(-c2ccc(O)cc2)oc2cc(O)cc(O)c12 do in these assays?
Wnt act: 46*; SMARCA2 activ: 0; HSF1 inh: 7; HSF1 activator: 7; esBAF inh: inconclusive; MITF TRPM1 HTS: 94*

How did CCCn1nnc(NC(=O)c2ccc(-c3ccccc3)cc2)n1 do in these assays?
Wnt act: 29; SMARCA2 activ: 1; HSF1 inh: 17; HSF1 activator: 32; esBAF inh: 41*; MITF TRPM1 HTS: 92*

How did O=C(CCc1ccc(S(=O)(=O)N2CCOCC2)cc1)N/N=C/c1cccc(O)c1 do in these assays?
Wnt act: -2; SMARCA2 activ: 1; HSF1 inh: -4; HSF1 activator: 9; esBAF inh: 4; MITF TRPM1 HTS: 28

Results for O=C(c1ccc2ccccc2c1O)N1CCCCC1 ?
Wnt act: -4; SMARCA2 activ: 3; esBAF inh: 56*

Results for CN(C)C(=O)C[C@H]1CC[C@H]2[C@@H](COc3ccc(NC(=O)C4CC4)cc3C(=O)N2C)O1 ?
esBAF inh: 0

What do the screens show for `Nc1ccc(CSc2ccccc2)cc1`?
Wnt act: -7; SMARCA2 activ: 5; esBAF inh: 54*; MITF TRPM1 HTS: 28

How did COc1ccc(OC)c(/C=C/c2nc3ccccc3[nH]c2=O)c1 do in these assays?
Wnt act: 0; SMARCA2 activ: -1; HSF1 inh: 9; HSF1 activator: 16; esBAF inh: 9; MITF TRPM1 HTS: 1

What do the screens show for `CN(CCCNC(=O)C1CCC(=O)N1Cc1ccccc1Cl)c1ccccc1` (stereo not given)?
SMARCA2 activ: 0; HSF1 inh: 5; HSF1 activator: -3; esBAF inh: 1; MITF TRPM1 HTS: -13

How did COc1ccc(C(=O)NC(=S)Nc2nc(C)cc(C)n2)cc1Br do in these assays?
Wnt act: 42*; SMARCA2 activ: 1; HSF1 inh: 1; HSF1 activator: 22

Results for CCOC(=O)C(=O)/C(C#N)=C/Nc1ccccc1 ?
Wnt act: -6; SMARCA2 activ: 1; HSF1 inh: 13; HSF1 activator: 52*; esBAF inh: -2; MITF TRPM1 HTS: -4

Results for c1cncc(-c2ccc3[nH]ccc3c2)c1 ?
Wnt act: 4; SMARCA2 activ: 7; esBAF inh: 12; MITF TRPM1 HTS: 48

What do the screens show for `CCc1nc2n(n1)C(O)c1cc([N+](=O)[O-])ccc1S2` (stereo not given)?
Wnt act: 42*; SMARCA2 activ: -3; HSF1 inh: -2; HSF1 activator: 6
